Measurements as given in PubChem BioAssay AID493201 (National Center for Advancing Translational Sciences (NCATS), 2011).
Inconclusive results are not listed. Calls of active or inactive are those of the source. The call rests on the fitted dose curve; in most records, active means well fitted activation curve with a large enough effect; inconclusive means small, poorly fitted or top-dose-only effect; inactive means no such curve, though single readings can be large or run the other way.

Assay: qHTS Assay for Identifying a Potential Treatment of Ataxia-Telangiectasia: Secondary assay (no NCS) hit validation;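 further: phosphorylated KAP1 signal as a proxy for ATM-like kinase activity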; on activation: 0% is about no effect
Details: A-T patient fibroblasts, AlphaLISA, no DNA damage added, 90 min; series mostly up to 76.9 µM; activation: at the top concentration
Outline: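 Without NCS-induced DNA breaks, ATM-like activity scored as phospho-KAP1 AlphaLISA signal (pKAP1/total KAP1 bead pair) in ATM-null F2112 fibroblasts; compound series up to 76.7 uM final, 37C incubation, lysates read on AlphaScreen protocol.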
Potency means the concentration at half of the fitted maximal effect.

Structure (SMILES)	activation	Potency
O=C(O)c1ccc(-c2nc3ccccc3s2)o1	12.2% (inactive)	–
COc1ccc(-n2c(=S)[nH]c3ccccc3c2=S)cc1	-3.23% (inactive)	–
CCN1CCN(CC(=O)Nc2ccc(C(C)=O)cc2)CC1	–	26 µM (active)
CC(=O)Nc1ccc(NC(=O)CSc2nnnn2-c2ccc(F)cc2)cc1	2.61% (inactive)	–
Cc1cc2c(c(=O)o1)C(CCC1CCCCC1)C(C#N)=C(N)O2 (stereo not given)	10.2% (inactive)	–
CCC(=O)Nc1ccc(S(=O)(=O)c2ccc(NC(=O)CC)cc2)cc1	15.3% (inactive)	–
COc1cc(/C=C2\SC(=S)N(C(C(=O)O)c3ccccc3)C2=O)ccc1O (stereo not given)	3.23% (inactive)	–
CC(=O)Nc1ccc(NC2=CC(=O)c3ccccc3C2=O)cc1	-3.23% (inactive)	–
COC(=O)c1cccc2c1-c1ccccc1/C2=N\NC(N)=O	15.1% (inactive)	–
O=C(c1nn2c(C(F)(F)F)cc(-c3ccc(F)cc3)nc2c1Cl)N1CCOCC1	0.87% (inactive)	–
CCC[C@H]1CCCC/C=C\CCCC(=O)OCCN1C(=O)OC(C)(C)C	0% (inactive)	–
CC(Oc1ccccc1)C(=O)Nc1cccc(NC(=O)c2ccco2)c1 (stereo not given)	18.3% (inactive)	–
Cc1ccc(OC(=O)c2cc(C)nn2C(C)(C)C)cc1	6.96% (inactive)	–
CCCCCCCCCn1ccc(=N)cc1	22% (inactive)	–
O=C1C2C3C=CC(CC3)C2C(=O)N1c1cccc(Br)c1 (stereo not given)	-5.08% (inactive)	–
COc1ccc(-c2csc(-c3ccc(O)cc3)n2)cc1	-2.15% (inactive)	–
COc1ccc(CCNC2=NCCS2)cc1OC	0% (inactive)	–
CNC(=S)N/N=C/c1ccc2c(c1)OCCO2	75.4% (inactive)	–

Structure (SMILES)	activation	Potency
CCc1oc(C(=O)OC)cc1CSC(=N)N	16.9% (inactive)	–
O=C(CCCn1nnnc1CN1CCOCC1)N1CCC(c2ccc(F)cc2)C1 (stereo not given)	-5.38% (inactive)	–
CC(C)(C)NC(=O)c1cccc2c1-c1ccccc1C2=O	-6.45% (inactive)	–
COc1ccccc1Nc1nc(NCCCN(C)C)nc(N)c1[N+](=O)[O-]	–	2.6 µM (active)
Cc1ccc2c(c1)C(=O)CC(O)(C(F)(F)F)O2 (stereo not given)	-4.3% (inactive)	–
O=C(Nc1ccc(N2CCCC2)cc1)c1ccc(Cl)cc1Cl	-20% (inactive)	–
O=C1NC(NS(=O)(=O)c2ccc(Cl)cc2)(C(F)(F)F)C(=O)N1CCc1ccccc1 (stereo not given)	-1.74% (inactive)	–
CNC(=O)Cc1csc2ccc(C)cc12	7.53% (inactive)	–
S=c1[nH]nc(C2CCCCC2)n1/N=C/c1ccc(Br)cc1	20.9% (inactive)	–
CCOC(=O)c1[nH]c(COC(=O)c2ccccc2NC(=O)c2ccco2)c(C(=O)OCC)c1C	-1.08% (inactive)	–
CCOc1cccc(C(=O)Nc2ccccc2N2CCN(C(=O)C(C)C)CC2)c1	-5.38% (inactive)	–
COc1ccccc1NC(=O)C1CCCN(S(=O)(=O)c2ccc(-n3cnnn3)cc2)C1 (stereo not given)	-4.35% (inactive)	–
O=C(c1ccc(F)cc1)N1CCC(c2ccccc2)C1 (stereo not given)	-9.68% (inactive)	–
O=C(CCC(=O)c1ccc(F)cc1)Nc1cccc(Br)c1	-10.4% (inactive)	–
CC(=O)c1ccc([N+](=O)[O-])c(CS(=O)(=O)c2ccc(Cl)cc2)c1	0% (inactive)	–
COc1ccc(C2/C=C\CN(S(=O)(=O)c3ccc4ccccc4c3)CC(=O)N2Cc2ccc(F)cc2)cc1 (stereo not given)	–	41.2 µM (active)
OC(CN1CCCCC1)Cn1c2ccc(Cl)cc2c2cc(Cl)ccc21 (stereo not given)	1.08% (inactive)	–
